Assay results: PubChem BioAssay
Unmarked numbers belong to inactive results. No rule for the calls is given here.

Biological target: Pantothenate synthetase (Mycobacterium tuberculosis (strain ATCC 25618 / H37Rv)) (UniProt P9WIL5)
Assay: Coupled enzyme confirmation of inhibitors against recombinant Mtb PanC (AID 375);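 also: 0% = full reaction with vehicle and 100% = no enzyme background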
Conditions: coupled enzyme assay; at 10 µM, active compounds read high

Chain of Pantothenate synthetase (Mycobacterium tuberculosis (strain ATCC 25618 / H37Rv)) (P9WIL5 whole entry, looked up): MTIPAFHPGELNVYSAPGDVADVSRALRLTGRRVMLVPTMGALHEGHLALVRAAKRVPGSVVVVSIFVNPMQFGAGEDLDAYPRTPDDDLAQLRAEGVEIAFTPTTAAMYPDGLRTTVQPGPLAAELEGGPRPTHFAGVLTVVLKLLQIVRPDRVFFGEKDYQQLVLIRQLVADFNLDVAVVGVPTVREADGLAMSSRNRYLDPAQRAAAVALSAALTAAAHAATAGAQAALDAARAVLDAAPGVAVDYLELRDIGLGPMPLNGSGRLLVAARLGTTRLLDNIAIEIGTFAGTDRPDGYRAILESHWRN

Row | SMILES | inhibition [%]
1 | C=C(C)CSc1nnc(-c2cccc(S(=O)(=O)N(C)C)c2)n1-c1cc(OC)ccc1OC | 1
2 | Cc1c2c(nc3nc4ccccc4n13)CC(C)(C)CC2=O | 8
3 | CCOC(=O)C1CCN(CC(=O)c2c(C)[nH]c3ccccc23)CC1 | 1
4 | CCOC(=O)Nc1ccc(OC)cc1S(=O)(=O)N1CCCCC1 | 0
5 | COc1ccc(OCC(=O)Nc2ccc(N3CCOCC3)c(Cl)c2)cc1 | 0
6 | CCCn1c(SCC(=O)NC(C)(C)C)nnc1C(C)C | 3
7 | CCCCCCC(c1c(C)n(C)n(-c2ccccc2)c1=O)c1c(C)n(C)n(-c2ccccc2)c1=O | 0
8 | NC(=O)c1c(NC(=O)CSc2nnc(-c3ccco3)n2-c2ccccc2)sc2c1CCC2 | 0
9 | O=C(NCC1CCCO1)C1CC(c2ccc(Cl)c(Cl)c2)=NO1 (stereo not given) | 0
10 | Cc1cc(C)cc(N2CCCn3c2nc2c3c(=O)n(CCN3CCOCC3)c(=O)n2C)c1 | 7
11 | CCN(CC)CCCn1c(=S)[nH]c2cc(Cl)ccc2c1=O | 0
12 | Cc1nn(-c2ccccc2)c2c1C(c1c(C)[nH]c(C#N)c1C)C(C#N)=C(N)O2 (stereo not given) | 1
13 | COc1ccc(C2CNC(=O)C2)cc1OC1CCCC1 (stereo not given) | 1
14 | CCOC(=O)c1nnn(-c2nonc2N)c1CN1CCc2ccccc2C1 | 2
15 | CCOC(=O)CSc1nnc(-c2ccc(NS(=O)(=O)c3ccc(C)cc3)cc2)o1 | 0
16 | COc1cccc(C2=Nn3c(nnc3-c3ccccc3O)SC2)c1 | 1
17 | O=C(c1ccc(-c2ccccc2)cc1)N1CCN(c2ncccn2)CC1 | 8
18 | CCC(C)(NC(=O)CNC(C)=O)C(=O)NC1CCCCC1 (stereo not given) | 0
19 | CS(=O)(=O)C1=C(O)C(=O)N(c2ccccc2)C1c1ccccc1 (stereo not given) | 5
20 | CCN(CC)CCCNC1CCS(=O)(=O)C1 (stereo not given) | 1

Row | SMILES | inhibition [%]
21 | Cn1c(=O)[nH]c(=O)c2c1nc(CN1CCN(c3cccc(Cl)c3)CC1)n2CCc1ccccc1 | 4
22 | Cc1ccc(-n2nnnc2SCC(=O)c2cc(C)n(CC3CCCO3)c2C)cc1 (stereo not given) | 0
23 | Cc1nc2cccc(C(=O)NC3CCCCC3)c2o1 | 0
24 | CCC1CCCCN1C(=O)C1CC(c2cc(Cl)c(OC)cc2OC)=NO1 (stereo not given) | 1
25 | O=C(O)C(c1ccccc1)N1CCCC1 (stereo not given) | 0
26 | O=c1c[n+]([O-])c2ccccc2n1OCc1ccccn1 | 4
27 | Cc1cc(=O)c2n(Cc3ccccc3Cl)nc[n+]2[nH]1 | 5
28 | COc1ccc(N(CC(=O)Nc2ccc(F)c(Cl)c2)S(=O)(=O)c2c(C)noc2C)cc1 | 11
29 | CCc1nccn1S(=O)(=O)c1ccc2ccc(C)cc2c1 | 3
30 | CCOC(=O)N1CCC(NC(=O)Cn2ncc3c4ccccc4n(C)c3c2=O)CC1 | 5
31 | CCOC(=O)N1CCN(C(=O)CN(C)S(=O)(=O)c2ccc(OC)c(OC)c2)CC1 | 0
32 | CN(CC(=O)N1CCN(c2ccccn2)CC1)S(=O)(=O)c1ccc2ccccc2c1 | 0
33 | Cc1cc(C)cc(NC(=O)C2CCCN(c3nccc(C)n3)C2)c1 (stereo not given) | 0
34 | CCOC(=O)CNC(=O)CSc1nc(N)cc(N)n1 | 1
35 | CCCOC(=O)c1[nH]c2c(c1C)C(=O)CC(c1cc(OC)c(OC)c(OC)c1)C2 (stereo not given) | 0
36 | COCCCNCC(=O)Nc1ccc(OC(F)(F)F)cc1 | 3
37 | COc1ccc(Cn2nnnc2CN2CCOCC2)cc1 | 6
38 | CN(C)c1ccc(/C=C/c2ccncc2)cc1 | 1
39 | Cc1cc(NCC2CCCO2)n2c(nc3ccccc32)c1C#N (stereo not given) | 1
40 | CC1(C)CC(=O)C(C#N)=C(NCCCO)C1 | 0
